Rows were chosen to be rich in hits. Some 4.7% of all compounds tested hit in one or more screens of this group.
D1 antagonist – Antagonist of Human D 1 Dopamine Receptor: qHTS; HEK293 TREx D1 cells, calcium flux, dopamine EC80; active compounds read low; activity change, negative = inhibition, % at 10 µM; 360,000 compounds, 3.2% hits; AID 504652, 2011; in the data active = activity change below about -30%
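Cells carrying a force-coupled, tetracycline-inducible human D1 receptor report calcium flux. Each well gets a 10 s baseline, compound with 180 s monitoring, then an EC80 dopamine stimulus with a second 180 s kinetic read.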
D1 ag – Allosteric Agonists of the Human D1 Dopamine Receptor: qHTS. D(1A) dopamine receptor (Homo sapiens), P21728. HEK293 T-REx D1 cells, calcium flux, agonist mode. activation, % at 2 µM. 360,000 compounds, 1% hits. AID 504660, 2011
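Tetracycline-induced HEK293 TREx D1 cells, force-coupled to calcium signalling, were dye-loaded with a no-wash calcium kit. Compound was pin-added after a 10 s baseline. Fluorescence was read kinetically at 1 cycle/s for 180 s, with calcium rises flagged as agonism.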
TRHR agonist – qHTS for Small Molecule Agonists and Allosteric Enhancers of Human TRH Receptor: Primary Screen for Agonists. Thyrotropin-releasing hormone receptor (Homo sapiens), P34981. TRHR cells, calcium flux fluo-8, FDSS agonist mode. activation, % at 2 µM. 360,000 compounds, 0.18% hits. AID 493084, 2011
Target sequence (P34981 whole entry, looked up): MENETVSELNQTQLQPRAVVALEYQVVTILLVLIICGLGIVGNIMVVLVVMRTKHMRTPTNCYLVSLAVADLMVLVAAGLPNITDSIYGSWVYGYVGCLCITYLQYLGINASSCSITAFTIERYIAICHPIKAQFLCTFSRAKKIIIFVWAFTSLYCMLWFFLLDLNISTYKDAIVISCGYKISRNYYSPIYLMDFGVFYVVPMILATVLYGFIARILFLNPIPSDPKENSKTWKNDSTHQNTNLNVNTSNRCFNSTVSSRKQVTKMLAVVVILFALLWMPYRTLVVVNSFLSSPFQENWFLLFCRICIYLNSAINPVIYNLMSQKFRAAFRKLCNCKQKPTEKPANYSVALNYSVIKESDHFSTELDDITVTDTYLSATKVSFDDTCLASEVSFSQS
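TRHR-expressing cells, plated overnight in medium with 10% serum, were loaded with fluo-8 calcium dye at room temperature. After a 10 s baseline, library compound was pin-added and calcium release was recorded kinetically (ex 480/em 530) as agonist response.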
D1 PAM – Potentiators of Human D1 Dopamine Receptor: qHTS; 360,000 compounds, 0.036% hits; potentiation, % at 10 µM; AID 504651, 2011; HEK293 TREx D1 cells, calcium flux, dopamine EC20 potentiation; D(1A) dopamine receptor (Homo sapiens), P21728; in the data active = potentiation above about 30%
TRHR PAM – qHTS for Small Molecule Agonists and Allosteric Enhancers of Human TRH Receptor: Primary Screen for Enhancers | Thyrotropin-releasing hormone receptor (Homo sapiens), P34981 | 360,000 compounds, 0.66% hits | TRHR cells, fluo-8 calcium fluorescence, EC20 TRH enhancement | enhancement, % at 2 µM; in the data active = enhancement above about 30%
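TRHR-expressing cells loaded with fluo-8 calcium dye were read kinetically (ex 480/em 530) during compound addition, then stimulated with an EC20 of TRH (10 nM final). Enhancement of the Gq-mediated intracellular calcium response was scored.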
Of the large screens only hits and unclear results are named; the others gave an inactive call. Cut-off read from the data, not from the text of the source, unless noted: active = activation above about 30%; inactive = the rest.

Cc1cc(NC(=O)CSc2nc(-c3ccccc3C)nc3c2c(=O)n(C)c(=O)n3C)no1	none
COCCNCCOCCOc1ccc(Cl)c(C)c1	D1 ag 32 (no result: D1 antagonist)
COc1cc(NC(=O)CN2C(=O)C(=O)N(C3CCCC3)C2=O)cc(OC)c1	none
O=C(CCc1ccccc1)Nc1cc(C(=O)O)cc(C(=O)O)c1	none
Cc1ccc2c(c1)C1CN(C)CCC1N2Sc1ccccc1[N+](=O)[O-] (stereo not drawn)	D1 antagonist -95
COc1ccc(CN(C(=O)c2snc(C(N)=O)c2N)C(C(=O)NC2CCCC2)c2ccc(OC)cc2)cc1 (stereo not drawn)	none
CCOc1ccccc1CN1CCN(Cc2c[nH]c3ccccc23)CC1CCO (stereo not drawn)	none
NC(=O)c1cc([N+](=O)[O-])c(Cl)cc1NCc1cccnc1	none
CCOC(=O)C1=C(O)/C(=C/c2ccccn2)SC1=Nc1ccc(Cl)cc1	D1 antagonist -33.5
Cc1ccccc1-c1nc(CS(=O)(=O)CC(=O)NCCCc2ccccc2)c(C)o1	none
O=C(NCCCn1ccnc1)c1ccccc1Br	none
CN(C)c1ccc(C(CNC(=O)c2ccccc2)N2CCc3ccccc32)cc1 (stereo not drawn)	none
CN(c1ccc(Br)cc1)S(=O)(=O)c1ccc2[nH]cc(C(=O)NCCN3CCOCC3)c(=O)c2c1	none
O=C(Nc1ccc(F)c(F)c1)NC1CCCCC1	D1 antagonist -32
O=C(CSc1nc(=O)[nH]c2c1CCCC2)NCc1ccc(Cl)cc1	none (no result: D1 antagonist)
CC1CCN(C(=O)c2cnn(-c3cccc(Cl)c3)c2C2CCN(C(=O)OC(C)(C)C)CC2)CC1	none
CCCNC(=O)C(=O)NCCC1=CCCCC1	none
COc1ccc(OC)c(NC2=NC3(CCCCC3)N=C(N)N2)c1	D1 antagonist -53.6
O=C(NCc1n[nH]c(=S)n1Cc1ccccc1)c1ccc(Cl)cc1Cl	D1 antagonist -31.4
Cc1ccc(S(=O)(=O)NCCSc2nnnn2-c2cc(C)ccc2C)cc1	D1 antagonist -40.0
COc1ccc(-n2cc(CN3CCC(OC)CC3)c(-c3cccc(F)c3)n2)cc1	none
CCc1ccc(-n2c(=O)c3c4c(sc3n(CC(=O)c3ccc(Br)cc3)c2=O)CCC4)cc1	none
COc1ccc(CNc2ncnc3c2c(-c2ccccc2)cn3-c2cccc(C)c2)cc1	none
Cc1ccc(-c2nc3ccc(Cl)cn3c2Nc2ccc3c(c2)OCCO3)s1	none
CCOC(=O)N1CCC(NC(=O)c2ccc3c(c2)N(Cc2ccccc2)C(=O)c2ccccc2S3=O)CC1 (stereo not drawn)	none
O=C(C/C(=N/O)c1ccccc1O)C(F)F	D1 antagonist -32.5
Cc1ccc(CN2CCNC(=O)C2CC(=O)N(C)C2CCOCC2)cc1 (stereo not drawn)	D1 antagonist -33.1
O=C(Nc1nnc(-c2cccs2)o1)c1cccc(Oc2ccccc2)c1	D1 ag 85.0
O=C(Cc1csc(Nc2nc(=S)[nH]c3ccccc23)n1)NCCCN1CCN(c2ccccc2F)CC1	D1 antagonist -85.6
Cc1nc(/C=C/c2ccccc2)[nH]c(=O)c1-c1ccccc1	D1 antagonist -43
CSc1ccc(S(=O)(=O)Nc2ccccc2C(=O)N2CCOCC2)cc1	none
COc1cccc(C(C(=O)NCc2ccco2)N(Cc2ccco2)C(=O)Cn2nnc3ccccc32)c1 (stereo not drawn)	D1 antagonist -33
Cc1ccccc1N(C(=O)c1snc(C(N)=O)c1N)C(C(=O)NCC1CCCO1)c1ccc(F)cc1 (stereo not drawn)	TRHR PAM 40
CCOCCCNC(=O)Cn1nc(CC)n2c(cc3c(OC)cccc32)c1=O	D1 antagonist -30.1
CCOC(=O)c1[nH]c2ccc(OCC)cc2c1NC(=O)CN1CCCC(C)C1 (stereo not drawn)	D1 antagonist -36
CCOc1ccc(CCNC(=O)CCc2nnc3ccc(N4CCCCC4)nn23)cc1OCC	none
COc1ccccc1CNC(=O)c1oc2ccc(S(=O)(=O)N3CCCCC3)cc2c1C	none
COc1ccc(OCC(=O)NNC(=O)c2cc3ccccc3o2)cc1	D1 antagonist -31
O=C(NCC1CCCN1S(=O)(=O)c1cccs1)c1cccc(Cl)c1 (stereo not drawn)	D1 antagonist -32
NC(=O)C1(c2ccccc2)CCCN1C(=O)c1ccccc1Br (stereo not drawn)	TRHR PAM 36
CCOc1ccc2cc(-c3nnc(Nc4ccccc4F)s3)c(=O)oc2c1	none
COc1ccc(Cl)cc1NC(=O)Cn1ncc2c3ccccc3n(Cc3ccccc3)c2c1=O	none
COc1ccc(S(=O)(=O)Nc2c(NC3CCCCC3)c3ccccc3oc2=O)cc1	D1 antagonist -31
O=C(Nc1cc(Cl)ccc1-n1cncn1)c1cncc(Br)c1	D1 antagonist -45
O=c1c2oc3ccccc3c2[nH]c(=S)n1-c1ccc(F)cc1	none
Nc1nonc1-n1nnc(C(=O)N/N=C/c2ccncc2)c1CSc1ccccc1	D1 antagonist -47
O=C(CS(=O)CC(=O)N(CC(=O)NC1CCCC1)c1ccccc1F)Nc1ccc(F)cc1 (stereo not drawn)	D1 antagonist -35
O=C1CC(C(=O)N2CCc3ccccc32)CN1c1ccccc1 (stereo not drawn)	D1 antagonist -30.8
Cc1ccc(-c2c(C#N)c(N)nc3c2CCCC3)o1	D1 ag 39.3
Cc1nc(-c2ccccc2)sc1C(=O)NN	none
O=C(CNC(=O)c1cccc(Cl)c1)OC(C(=O)Nc1cc(C(F)(F)F)ccc1Cl)c1ccccc1 (stereo not drawn)	none
Cc1ccnc(N/C=C(\C#N)c2nc(-c3cccc(Br)c3)cs2)c1	D1 antagonist -36, D1 ag 160
Cc1ccc(C2CC(=O)Nc3cc4c(cc32)OCCO4)cc1 (stereo not drawn)	D1 ag 32
CSc1nnc2c3ccccc3n(Cc3ccccc3)c2n1	D1 antagonist -56
Cc1cccc(CS(=O)(=O)c2ncc(Cl)c(C(=O)Nc3c(C)cccc3C)n2)c1	D1 antagonist -31.6
COc1ccc(C(=O)n2cnc3ccccc32)cc1	none
CCOc1cc(/C=C2\SC(=S)N(NC(=O)c3cccnc3)C2=O)ccc1O	none
COc1ccc(OC)c(Nc2ncnc3c2cnn3-c2cccc(Cl)c2)c1	none
O=C(NCc1cccnc1)C(=O)NCC(c1cccnc1)N1CCN(c2ccc(F)cc2)CC1 (stereo not drawn)	none
CCC(C)NC(=O)Cn1cnc2sc(C)c(S(=O)(=O)N3CCN(c4ncccn4)CC3)c2c1=O (stereo not drawn)	none
COc1ccc(C2C=C(c3ccccc3)Nc3nc(NC(=O)/C=C/c4ccccc4)nn32)cc1 (stereo not drawn)	none
Cn1cc(C(=O)Nc2ccc3c(c2)CCC3)cn1	D1 antagonist -31

Screening data from PubChem.
